Results on eight compounds are retold here after PubChem BioAssay (NCI).

Among the test systems are SK-MEL-2 melanoma; EKVX NSCLC; SN12C renal; UO-31 renal; ACHN renal; CAKI-1 renal; A498 renal; CCRF-CEM leukemia; MOLT-4 leukemia; SR leukemia; RPMI-8226 leukemia; OVCAR-8 ovarian; OVCAR-5 ovarian; OVCAR-4 ovarian; SK-OV-3 ovarian; IGROV1 ovarian; OVCAR-3 ovarian; HS 578T breast; NCI/ADR-RES ovarian.
Common to all, as to test: NCI-60 one-dose screen, 48 h (100 = growth as untreated, 0 = no growth, -100 = all killed)
Holding throughout (conditions): 10 µM unless noted

Compounds without any hit were thinned out: in the full panel of roughly 83,000, 20% have a hit.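 Values shown are percent growth following 48 h exposure of cells in 96-well plates to a single concentration of compound; below 10 was considered active.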 A number with no mark means an inactive call. The source made the active and inactive calls.

Consider `CCSc1nc(-c2ccco2)n2nc(-c3ccco3)cc2n1`, for which the growth was 129% with SK-MEL-2 melanoma; 76.1% in the experiment with EKVX NSCLC; 95.8% in the experiment on SN12C renal; 72.4% in the experiment on UO-31 renal; 88.8% in the experiment with ACHN renal; 84.3% with CAKI-1 renal. The growth is 91.7% with A498 renal; 86.7% in the experiment on CCRF-CEM leukemia; 118% in the experiment on MOLT-4 leukemia; 93% with SR leukemia; 52.8% in the experiment on RPMI-8226 leukemia; 97.1% in the experiment on OVCAR-8 ovarian. For the same compound, the growth in the experiment with OVCAR-5 ovarian was 110%; in the experiment on OVCAR-4 ovarian, 65.9%; in the experiment with SK-OV-3 ovarian, 101%; in the experiment with IGROV1 ovarian it was 82.9%; in the experiment with OVCAR-3 ovarian, 105%; in the experiment on HS 578T breast, 96.2%. In addition, the growth in the experiment on NCI/ADR-RES ovarian was 95.3%.

In the case of `C#C[C@]1(O)CCC2C3CCc4cc(O)ccc4C3CC[C@@]21C` (some centres not stated), the growth in the experiment on SK-MEL-2 melanoma was 18.5%; in the experiment with EKVX NSCLC, 31.6%; in the experiment with SN12C renal, 52.3%; in the experiment with UO-31 renal, 55.7%; in the experiment on ACHN renal, 60.4%; in the experiment on CAKI-1 renal, 45.3%. The growth with A498 renal was 49.2%; in the experiment with CCRF-CEM leukemia it was 39%; in the experiment with MOLT-4 leukemia, 23.4%; in the experiment with SR leukemia it was 8.3% (active); with RPMI-8226 leukemia, 28.4%; in the experiment with OVCAR-8 ovarian, 47.5%. The growth in the experiment on OVCAR-5 ovarian was 78.1%; in the experiment with OVCAR-4 ovarian, 66.8%; with SK-OV-3 ovarian, 43%; in the experiment with OVCAR-3 ovarian it was 16.1%; with HS 578T breast it was 4.63% (active); with NCI/ADR-RES ovarian it was 13.5%.

Turning to `CC(C)Sc1nc(-c2ccc(Br)cc2)c(C#N)c(N2CCCCC2)n1`, the growth with SK-MEL-2 melanoma was 108%; in the experiment on EKVX NSCLC, 93.3%; with SN12C renal it was 94.3%; in the experiment on UO-31 renal, 95.3%; in the experiment on ACHN renal, 101%; in the experiment on CAKI-1 renal, 95.9%. Besides, the growth in the experiment on A498 renal was 83.8%; in the experiment on CCRF-CEM leukemia, 95.2%; with MOLT-4 leukemia it was 110%; with SR leukemia, 106%; in the experiment on RPMI-8226 leukemia, 98.8%; in the experiment with OVCAR-8 ovarian it was 98.6%. Besides, the growth is 88.7% with OVCAR-5 ovarian; 110% with SK-OV-3 ovarian; 104% in the experiment on IGROV1 ovarian; 104% with OVCAR-3 ovarian; 107% in the experiment on HS 578T breast; 102% in the experiment with NCI/ADR-RES ovarian.

Turning to `CCC(C)C1NC(=O)C(CCNCS(=O)(=O)O)NC(=O)C(NC(=O)C(CCNCS(=O)(=O)O)NC(=O)C(NC(=O)C(CCNCS(=O)(=O)O)NC(=O)CCCCC(C)C)C(C)O)CCNC(=O)C(C(C)O)NC(=O)C(CCNCS(=O)(=O)O)NC(=O)C(CCNCS(=O)(=O)O)NC(=O)C(C(C)CC)NC1=O` (configuration not stated), the growth with SK-MEL-2 melanoma is 39.9%; with EKVX NSCLC, 83.7%; in the experiment on SN12C renal, 63.6%; with UO-31 renal it was 75%; with ACHN renal, 94.5%; in the experiment on CAKI-1 renal, 99.4%. For the same compound, the growth was 88.8% in the experiment with A498 renal; 20.7% with CCRF-CEM leukemia; 66.4% in the experiment with MOLT-4 leukemia; 16.4% in the experiment with SR leukemia; 22.6% in the experiment on RPMI-8226 leukemia; 78.7% in the experiment on OVCAR-8 ovarian. In addition, the growth is 73.1% with OVCAR-5 ovarian; 58.1% in the experiment with OVCAR-4 ovarian; 40.3% in the experiment with SK-OV-3 ovarian; 56.8% in the experiment with IGROV1 ovarian; 107% in the experiment with NCI/ADR-RES ovarian.

For the compound `CC(C)Sc1nc(Cl)c(C#N)c(-c2ccc(F)cc2)n1`, the growth was 98.2% in the experiment on SK-MEL-2 melanoma; 99.2% in the experiment on EKVX NSCLC; 97.3% in the experiment with SN12C renal; 85.6% in the experiment with UO-31 renal; 101% in the experiment with ACHN renal; 104% in the experiment with CAKI-1 renal. Further, the growth is 99.9% in the experiment on A498 renal; 6.61% (active) with CCRF-CEM leukemia; 7.38% (active) with MOLT-4 leukemia; -25.2% (active) in the experiment on SR leukemia; 78.5% in the experiment on RPMI-8226 leukemia; 97.1% with OVCAR-8 ovarian. For the same compound, the growth in the experiment on OVCAR-5 ovarian was 99.2%; in the experiment on OVCAR-4 ovarian, 107%; with SK-OV-3 ovarian it was 110%; in the experiment on OVCAR-3 ovarian, 128%; with HS 578T breast, 106%; with NCI/ADR-RES ovarian, 105%.

As to `OC(c1ccccc1)C(NCc1ccccc1)c1ccccc1` (configuration not stated), the growth in the experiment with SK-MEL-2 melanoma is 120%; in the experiment with EKVX NSCLC, 86%; in the experiment on SN12C renal, 104%; in the experiment on UO-31 renal, 92%; in the experiment with ACHN renal, 99.5%; with CAKI-1 renal it was 62.8%. Besides, the growth is 87.7% in the experiment with A498 renal; 97.3% in the experiment on CCRF-CEM leukemia; 100% in the experiment with MOLT-4 leukemia; 103% with SR leukemia; 84.3% with RPMI-8226 leukemia; 109% in the experiment on OVCAR-8 ovarian. Also, the growth with OVCAR-5 ovarian is 88.6%; with OVCAR-4 ovarian it was 94.3%; in the experiment with SK-OV-3 ovarian, 101%; with IGROV1 ovarian, 96.7%; in the experiment with OVCAR-3 ovarian it was 111%; in the experiment on HS 578T breast, 107%. In addition, the growth in the experiment with NCI/ADR-RES ovarian was 85.1%.

`N#CSCC1CC(O)(c2ccccc2)C(c2ccccc2)C(c2ccc(Cl)cc2)O1` (configuration not stated): the growth with SK-MEL-2 melanoma was -42.7% (active); in the experiment with EKVX NSCLC it was -40% (active); in the experiment with SN12C renal, -91.9% (active); in the experiment with UO-31 renal, -93.1% (active); with ACHN renal, -71.6% (active); in the experiment on CAKI-1 renal it was -67.1% (active). Besides, the growth was 6.8% (active) with A498 renal; 10.2% in the experiment with CCRF-CEM leukemia; -10% (active) in the experiment with MOLT-4 leukemia; -16% (active) with SR leukemia; -4.14% (active) in the experiment on RPMI-8226 leukemia; -86.1% (active) in the experiment with OVCAR-8 ovarian. Moreover, the growth in the experiment on OVCAR-5 ovarian was 0.178% (active); with OVCAR-4 ovarian it was -32.7% (active); in the experiment with SK-OV-3 ovarian, 49.5%; with IGROV1 ovarian it was -30.7% (active); with OVCAR-3 ovarian, -100% (active); in the experiment on HS 578T breast, -32.3% (active). Also, the growth in the experiment on NCI/ADR-RES ovarian was -71.5% (active).

In the case of `CCOc1nc(-c2ccco2)n2nc(-c3ccco3)cc2n1`, the growth with SK-MEL-2 melanoma is 117%; in the experiment on EKVX NSCLC it was 95%; with SN12C renal it was 104%; in the experiment on UO-31 renal, 91.1%; in the experiment with ACHN renal it was 95.5%; in the experiment on CAKI-1 renal, 95.9%. The growth was 83.5% in the experiment with A498 renal; 102% in the experiment on CCRF-CEM leukemia; 114% with MOLT-4 leukemia; 123% with SR leukemia; 84.4% in the experiment on RPMI-8226 leukemia; 97% in the experiment on OVCAR-8 ovarian. Further, the growth in the experiment with OVCAR-5 ovarian is 108%; in the experiment on OVCAR-4 ovarian, 87.2%; in the experiment on SK-OV-3 ovarian it was 110%; with IGROV1 ovarian, 106%; with OVCAR-3 ovarian, 122%; in the experiment with HS 578T breast, 95.7%. The growth in the experiment on NCI/ADR-RES ovarian is 99.5%.
